Source: PubChem (National Center for Advancing Translational Sciences (NCATS))
SW480 rereplic: induces DNA re-replication in SW480 colon adenocarcinoma cells; AID 624297; actives 1.8% (n = 340,000); Potency, µM (highest dose often 46.1 µM), for inactives: at the highest dose re-replication activation, hits mostly activators; SW480 DNA re-replication, Hoechst DNA content imaging, 48 h; also: % of control where 0% means no effect; nearly all actives have a fitted effect of over 55% in size
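Image-based DNA-content assay: after two days of treatment, nuclei were labelled with the DNA dye Hoechst and imaged, and hits were compounds raising the count of nuclei showing high fluorescence intensity.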
KB-3-1 cytotox: kills parental KB-3-1 adenocarcinoma cells; Potency, µM (series often up to 46.1 µM), actives largely listed as cytotoxic; actives 1.4% (n = 400,000); KB-3-1 viability, CellTiter-Glo ATP luminescence, 72 h; AID 1347075; also: % is scaled to controls: 0 for no effect and ±100 for the full control effect; nearly all actives have a fitted effect of over 60% in size
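Here the drug-naive KB-3-1 line serves as comparator for MDR sub-line selectivity; cells received compound titrations, 72 h at 37 °C, then CellTiter-Glo readout.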
KB-V1 MDR tox: kills drug-selected multidrug resistant KB-V1 cells. AID 1347076. Potency, µM (highest dose often 46.1 µM), most hits filed as cytotoxic. actives 3.4% (n = 400,000). KB-V1 MDR cells viability, CellTiter-Glo, 72 h; also: % is scaled to controls: 0 for no effect and ±100 for the full control effect; nearly all actives have a fitted effect of over 60% in size
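KB-V1 cells (P-gp-expressing MDR subline of KB-3-1) in phenol-red-free DMEM with 10% FBS were exposed to library compounds over a concentration series for 72 h at 37 degrees C. Viability read by CellTiter-Glo luminescence; concentration-effect curves fitted after normalization.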
ELG1 DNA repair: blocks ELG1-dependent DNA repair in HEK293T cells; actives 2.3% (n = 330,000); AID 504467; Potency, µM (top dose mostly 46.1 µM), without a hit: top-dose activity change, negative = inhibition, hits mostly inhibitors; HEK293T ELG1-luciferase reporter, luminescence, 16 h; DNA damage induced by 5-fluorouridine; also: % is scaled to controls: 0 for no effect and ±100 for the full control effect; nearly all actives have a fitted effect of over 55% in size
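Cells (2,000 per well) received 5-fluorouridine plus test compound or DMSO and were incubated 16 hr at 37 °C, 5% CO2. Luciferase activity was read by luminescence 30 min after ONE-Glo addition; signal suppression marked inhibition of damage-induced ELG1 function.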
MCF10A rerep: DNA re-replication induction in MCF 10a cells; MCF 10A DNA re-replication, Hoechst nuclear intensity, 48 h; actives 2.9% (n = 350,000); AID 624296; Potency, µM (top dose mostly 46.1 µM), for the others: at the top dose activity, positive = re-replication, hits mostly activators; also: % of control where 0% means no effect; nearly all actives have a fitted effect of over 50% in size
The depositor's hits bear a star; i = inactive; ? = inconclusive; nt = no result shown; [ ] = dose if it differs, or a comment. Hits are enriched below; roughly 8.1% of the tested compounds scored in any of these assays. Calls follow the shape of the dose curve; as a rule, active = well fitted curve in the direction sought with a large enough effect; inconclusive = small, poorly fitted or top-dose-only effect, or another doubt; inactive = no such curve, though single readings can be large; an effect the other way counts as inactive or inconclusive. Potency is read from the fitted curve at half-maximal effect.

SMILES	SW480 rereplic	KB-3-1 cytotox	KB-V1 MDR tox	ELG1 DNA repair	MCF10A rerep
COc1cccc(C=NNC(=S)NN=Cc2cccc(OC)c2OC)c1OC	-4%	i	?	nt	18µM*
Cc1ccc(/C=N/NC(=O)c2cccs2)cc1[N+](=O)[O-]	-8%	i	15µM*	?	1%
CCOc1ccc(NC(=S)NC(=O)/C=C/c2ccc(C)cc2)c([N+](=O)[O-])c1	12%	?	12µM*	6%	?
CC(OC(=O)c1ccccc1NCCO)C(=O)NC1CCCCC1C (stereo not drawn)	4%	i	9.2µM*	5%	6%
COC(=O)c1ccccc1-c1ccc(/C=N/NC(=O)c2cc3ccccc3o2)o1	-1%	?	13µM*	?	?
CCOc1ccccc1C(=O)N1c2ccccc2Sc2ccccc21	24%	?	i	?	?
O=C(NCCC1=CCCCC1)C1CCN(S(=O)(=O)N2CCCC2)CC1	-8%	i	i	-4%	-1%
O=C(COC(=O)Cc1c(F)cccc1Cl)NCCC1=CCCCC1	-6%	i	i	6%	-4%
COc1ccc(CCNC(=O)C2CC(c3cccc([N+](=O)[O-])c3)=NO2)cc1 (stereo not drawn)	?	i	i	?	0%
COc1ccccc1/C=N/NC(=O)c1ccc(-c2ccccc2)cc1	6%	i	i	?	18µM*
CC1CCC(NC(=O)c2cc3c(s2)CS(=O)(=O)C3)CC1 (stereo not drawn)	-8%	i	i	11%	7%
CCCCCc1c(C)nc(N2CCc3ccccc32)[nH]c1=O	?	?	3.3µM*	-14%	-4%
CCn1c(SCC(=O)N2CCCC2)nc2ccccc2c1=O	-1%	i	6.5µM*	0%	-1%
Cc1ccccc1Oc1cc(NC(=O)CCCn2nc(C)c([N+](=O)[O-])c2C)cc([N+](=O)[O-])c1	23%	i	3.3µM*	?	2%
Cc1ccc(C2=NOC(C)(c3sc(-c4ccc(Cl)cc4)nc3C)C2)cc1 (stereo not drawn)	-36%[9.22 µM]	i	i	nt	1%
O=C(O)c1ccc(-n2ncc(Cl)c(Cl)c2=O)cc1	nt	i	?	nt	nt
CN1c2ccccc2C(C)(C)C12C=Cc1cc(O)ccc1O2 (stereo not drawn)	22%	i	?	3%	-10%
NC(=O)c1nsc(C(=O)N(CC(=O)NC2CCCC2)c2cccc(C(F)(F)F)c2)c1N	?	i	i	-8%	15µM*
CCn1cc(C(=O)Nc2cccc(NC(C)=O)c2)c2cc(OC)c(OC)cc2c1=O	-5%	i	i	?	2%
O=C(Oc1c(Cl)cc(Cl)c2cccnc12)c1cccs1	?	?	?	?	6.5µM*
Clc1cccc(-c2nc(NCc3cccnc3)c3ccccc3n2)c1	15%	i	15µM*	7.3µM*	?
CCOC(=O)N1CCC(Nc2c(N3CCN(c4cc(Cl)ccc4C)CC3)c(=O)c2=O)CC1	4%	?	?	?	11%
C=C1CC(COc2ccc3c(C)c(Cl)c(=O)oc3c2)(c2ccccc2)OC1=O (stereo not drawn)	?	?	?	nt	4.6µM*
CCOc1ccc(C(NC(C)=O)c2cc(Cl)c3cccnc3c2O)cc1 (stereo not drawn)	nt	i	i	nt	nt
COc1cc2c(cc1OC)C(C)N(C(=O)c1ccc(Br)o1)CC2 (stereo not drawn)	20%	21µM*	13µM*	?	17%
SMILES	SW480 rereplic	KB-3-1 cytotox	KB-V1 MDR tox	ELG1 DNA repair	MCF10A rerep
O=C(Cc1ccccc1Cl)NNC(=O)Nc1ccccc1	29µM*	i	i	-9%	0%
CNC(=S)N1N=C(c2ccc(C)cc2)CC1c1ccc(Br)cc1 (stereo not drawn)	12%	i	15µM*	?	8%
COc1ccc(S(=O)(=O)NCc2ccc(C(=O)N3CCN(Cc4ccccc4)CC3)cc2)cc1	-17%	i	i	?	16%
CCOc1ccc(N2CC(=O)Nc3ccccc3NCC2=O)cc1	6%	i	i	-5%	-1%
CCOC(=O)c1c(C)c(C(=O)Nc2cc(F)ccc2F)c(C)n1C	23µM*	10µM*	2.6µM*	-30%	10µM*
Nc1ccc(Cc2ccccn2)cc1	-2%	i	i	6%	-1%
COc1ccc(-c2cc(C(F)(F)F)nc(SCC(=O)NCc3cccs3)n2)cc1	-7%	i	18µM*	?	22%
C=CCN1C(c2cccc(C(F)(F)F)c2)=CS/C1=C(/C#N)c1nnc(N2CCOCC2)n1-c1ccccc1	-33%	?	4.1µM*	?	?
CCOc1ccc2[nH]c(=O)c(CN(Cc3cccs3)Cc3nnnn3C(C)(C)CC)cc2c1	18%	i	18µM*	?	-2%
Cc1ccccc1Cn1c(=N)n(CC(=O)c2ccco2)c2ccccc21	-2%	?	i	?	-12%
COc1ccc(/C=C2/NC(=O)N(Cc3ccccc3F)C2=O)cc1OC	-4%	i	i	13%	-2%
Cc1ccc(-c2nn3nnnc3c3ccccc23)cc1	-1%	i	i	-5%	13%
O=c1cc(-c2ccccc2Cl)oc2c(NS(=O)(=O)c3cccc4nsnc34)ccc(O)c12	-4%	i	i	-9%	?
Cc1ccc([N+](=O)[O-])cc1N=Nc1c(-c2ccc([N+](=O)[O-])cc2)[nH]n(C(N)=S)c1=O	8%	i	?	?	3%
CCN(C[C@H]1N[C@@](Cc2ccccc2)(C(=O)OC)[C@H]2C(=O)N(C)C(=O)[C@@H]12)S(=O)(=O)c1ccc(OC(F)(F)F)cc1	?	i	?	21µM*	-8%
CCn1c(COc2cccc(C)c2C)nnc1SCC(=O)N1CCN(c2ccc(OC)cc2)CC1	-6%	15µM*	2.3µM*	10µM*	3%
O=C(CSc1ccc2nnc(-c3cccc(F)c3)n2n1)NCc1ccco1	-4%	i	16µM*	-1%	12%
CC1(OC(=O)C2CCCC2)C(=O)C=C2C=C(c3ccsc3)N(CC3CC3)C=C2C1=O (stereo not drawn)	-9%	i	i	-13%	9%
Cn1ccnc1SCc1cc(=O)[nH]c2ccccc12	14%	i	i	2%	0%
C=C(C)COc1ccc(-c2[nH]ncc2-c2ccc(OC)c(OC)c2)c(O)c1	2.9µM*	1.6µM*	1.3µM*	21µM*	5.2µM*
Cc1cc(NCC2CCCO2)n2c(nc3ccccc32)c1C#N (stereo not drawn)	3%	i	i	nt	?
